Assay outcomes deposited in PubChem by National Center for Advancing Translational Sciences (NCATS).
This is a sample that favours compounds with a hit; in the whole collection about 9% have one here.
BAZ2B inh: qHTS Assay for Inhibitors of BAZ2B | Bromodomain adjacent to zinc finger domain protein 2B (Homo sapiens), Q9UIF8 | AlphaScreen BAZ2B-H3K14Ac peptide displacement | Potency, µM (highest dose often 114 µM), for the others: top-dose activity change, negative = inhibition, most hits filed as inhibitors | 360,000 tested, 4.4% active; also: % is scaled to controls: 0 for no effect and ±100 for the full control effect; nearly all actives have a fitted effect of over 60% in size
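Inhibition is scored as reduced AlphaScreen emission. The BAZ2B/b-H3(5-23)K14Ac complex (50 nM each) in PBS pH 7.4, 0.01% Tween-20 meets compound (up to 110 uM) for 30 min at RT before bead addition.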
G9a block: qHTS Assay for Inhibitors of Histone Lysine Methyltransferase G9a | G9a H3K9 monomethylation, AlphaScreen, 2 h | Potency, µM (highest dose often 102 µM), for the others: at the top dose activity, negative = inhibition, most hits filed as inhibitors | 350,000 tested, 8.8% active | AID 504332, 2011; also: % is scaled to controls: 0 for no effect and ±100 for the full control effect; nearly all actives have a fitted effect of over 75% in size
Target sequence (Q96KQ7 913-1193 limits assumed): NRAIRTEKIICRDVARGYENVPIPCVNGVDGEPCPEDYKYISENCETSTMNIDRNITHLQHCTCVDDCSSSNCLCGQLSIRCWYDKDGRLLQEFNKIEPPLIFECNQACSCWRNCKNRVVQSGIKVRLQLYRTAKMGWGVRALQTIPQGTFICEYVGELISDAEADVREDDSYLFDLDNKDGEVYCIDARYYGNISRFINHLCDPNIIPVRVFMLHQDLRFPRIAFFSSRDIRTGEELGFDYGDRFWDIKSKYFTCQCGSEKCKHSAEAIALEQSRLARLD
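G9a (20 nM) preincubated 15 min RT with compounds, then 500 nM biotinylated H3K9 peptide and 20 uM SAM added; 2 h RT reaction. Monomethyl-H3K9 product detected by AlphaScreen with anti-H3K9me1 antibody, streptavidin donor and anti-rabbit IgG acceptor beads.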
12-LOX inh: Primary qHTS assay for inhibitors of human arachidonate 12S-lipoxygenase (ALOX12): Round 2 | 580,000 tested, 1.1% active | AID 1671190, 2021 | Potency, µM (doses to about 108 µM), for the others: at the highest dose activity change, negative = inhibition, usual class: inhibitors | purified 12hLO, xylenol orange hydroperoxide absorbance | Polyunsaturated fatty acid lipoxygenase ALOX12 (Homo sapiens), P18054; also: % is scaled to controls: 0 for no effect and ±100 for the full control effect
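Hydroperoxide product was detected by ferrous iron/xylenol orange as the 573 to 405 nm absorbance ratio. Arachidonic acid at 40 uM (final) was turned over for 30 min at room temperature by 150 nM human 12hLO, pH 7.0 Hepes buffer, after 15 min compound preincubation.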
PLK1 PBD block: qHTS for Inhibitors of PLK1-PDB (polo-like kinase 1 - polo-box domain): Primary Screen; Serine/threonine-protein kinase PLK1 (Homo sapiens), P53350; 360,000 tested, 2.8% active; Potency, µM, inactives show max response, negative = inhibition, hits mostly inhibitors; Plk1 PBD binding of FITC phosphopeptide, fluorescence polarization; also: series mostly up to about 57 µM; % is scaled to controls: 0 for no effect and ±100 for the full control effect; nearly all actives have a fitted effect of over 65% in size
JMJD2A Tudor: qHTS Assay for Inhibitors of JMJD2A-Tudor Domain. AID 504339, 2011. 390,000 tested, 4.4% active. AlphaScreen JMJD2A-Tudor / H3K4me3 peptide binding. Lysine-specific demethylase 4A (Homo sapiens), O75164. Potency, µM (series often up to 114 µM), without a hit: top-dose activity change, negative = inhibition, actives largely listed as inhibitors; also: % is scaled to controls: 0 for no effect and ±100 for the full control effect; nearly all actives have a fitted effect of over 50% in size
HP1b binding inh: HTS for Inhibitors of HP1-beta Chromodomain Interactions with Methylated Histone Tails. AlphaScreen HP1-beta / biotin-H3K9me3 peptide binding. Chromobox protein homolog 1 (Homo sapiens), P83916. 390,000 tested, 0.56% active. AID 540317, 2011. Potency, µM (highest dose often 114 µM), for inactives: at the highest dose activity change, negative = inhibition, usual class: inhibitors; also: nearly all actives have a fitted effect of over 70% in size
Target sequence (P83916 whole entry, looked up): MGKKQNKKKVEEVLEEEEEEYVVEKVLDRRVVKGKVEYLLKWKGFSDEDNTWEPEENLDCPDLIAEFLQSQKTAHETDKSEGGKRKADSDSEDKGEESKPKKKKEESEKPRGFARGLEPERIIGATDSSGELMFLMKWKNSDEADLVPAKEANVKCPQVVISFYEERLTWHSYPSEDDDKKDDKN
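Compound inhibition of the preformed complex between 50 nM HP1-beta and 50 nM biotinylated H3K9me3 peptide was read by AlphaScreen. Buffer was PBS pH 7.4 with 0.01% Tween-20. Incubations ran 30 min at room temperature, with 10 ug/mL donor/acceptor beads.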
* marks the source's active call; other numbers are inactive results; ? = inconclusive; . = not tested or not shown; [ ] = another dose, or the depositor's remark. Calls follow the shape of the dose curve; as a rule, active = well fitted curve in the direction sought with a large enough effect; inconclusive = small, poorly fitted or top-dose-only effect, or another doubt; inactive = no such curve, though single readings can be large; an effect the other way counts as inactive or inconclusive. Potency is read from the fitted curve at half-maximal effect.

SMILES | BAZ2B inh | G9a block | 12-LOX inh | PLK1 PBD block | JMJD2A Tudor | HP1b binding inh
O=C(O)c1cccnc1SCC(=O)N1CCCCCC1 | 0% | 50µM* | 1% | -5% | -18% | 52%
CC(OC(=O)c1ccccc1O)C(=O)Nc1ccc(Cl)cn1 (stereo not given) | -16% | -15% | -10% | 19µM* | ? | -17%
O=S(=O)(NCCN1CCOCC1)c1ccc(F)c(Cl)c1 | -2% | 6% | 20µM* | 3.4µM* | 14µM* | 11%
COc1ccc(S(=O)(=O)N2CCN(C3CC4CCC3C4)CC2)cc1 (stereo not given) | -30% | 22µM* | ? | ? | 3.2µM* | 2%
CCCCNC(=O)Cn1nc(-c2ccc(C)cc2)ccc1=O | 1% | 14% | . | -9% | -9% | 18%
COc1ccc(/C=C/c2n[nH]c(=O)c(C#N)c2C)cc1 | 1% | 45µM* | -15% | 10% | -10% | 0%
c1ccc(SCCCCN2CCOCC2)cc1 | -23% | 14% | -14% | -14% | -13% | 14%
O=C(COc1ccc(Cl)cc1Cl)NCCN1CCCC1 | . | . | ? | -2% | . | .
CC(C)(C)C(=O)N1CCN(c2ccc([N+](=O)[O-])cc2Cl)CC1 | . | . | ? | -7% | -20% | 30%
CC1=C(C(N)=O)C(c2ccc(Br)cc2)n2nc(CCCO)nc2N1 (stereo not given) | -2% | 5%[0.501 µM] | 9% | 7% | 2% | 37%
COc1cccc(Nc2ccc(CN3CCC(C)(NC(C)=O)C3)cc2)c1 (stereo not given) | . | . | -6%[176 µM] | . | . | .
O=C(Nc1nc2ccccc2s1)c1ccc(F)cc1 | ? | -5%[59 µM] | -12% | -3% | -6% | 34%
O=C(Cn1c(NCCO)nc2ccccc21)c1ccc(F)cc1 | -15% | 14% | ? | 1% | -1% | 37%
Cn1c(N)c(C(=O)Nc2ccc3ccccc3c2)sc1=S | 0% | 7.1µM* | ? | ? | -18% | -21%
COc1cccc(/C=N/NC(=O)c2cc(-c3ccccn3)nc3ccccc23)c1O | -30% | 43%[12.7 µM] | 164% | ? | 56µM* | -6%[57 µM]
COc1cc(/C=C2\C(=O)NN(c3ccc(C)cc3)C2=O)cc([N+](=O)[O-])c1O | 40µM* | 14µM* | ? | ? | ? | ?
COc1ccc(C2C(C(=O)c3ccco3)=C(O)C(=O)N2CC2CCCO2)c(OC)c1 (stereo not given) | -11% | ? | ? | -11% | ? | -18%
O=C1SC(SCc2ccccc2)=N/C1=C\c1ccco1 | 13µM* | 13µM* | ? | ? | 56µM* | ?
Cc1ccc2c(NC(=O)c3ccc(Br)o3)cccc2n1 | -6% | . | -4% | -9% | -4% | 21%
Cc1cccc(N(Cc2ccccc2)C(=O)CCl)c1 | 6% | 9% | ? | -5% | 18% | 61%
CCCOC(=O)C(C)Oc1ccc2c(=O)c(-c3ccccc3Cl)coc2c1 (stereo not given) | . | . | 3% | . | . | .
CCOC(=O)C1=C(O)C(=O)N(c2ccc(S(N)(=O)=O)cc2)C1c1cccc([N+](=O)[O-])c1 (stereo not given) | -22% | ? | -7% | -4% | -21% | 20%
Cc1ccc(NC(=O)c2ccc(NCCc3ccccc3)c([N+](=O)[O-])c2)cc1F | 8% | 6% | 8% | 38% | -11% | 26%
CN(CC(=O)Nc1ccc(Cl)cc1)C(=O)c1ccc(S(=O)(=O)Nc2ccccc2)cc1 | 8% | -30% | -18% | -7% | -13% | -2%
O=C(NNC(=S)NC(=O)c1cccc([N+](=O)[O-])c1)c1ccc(Br)cc1 | -2% | 45µM* | 40µM* | ? | -21% | -1%
SMILES | BAZ2B inh | G9a block | 12-LOX inh | PLK1 PBD block | JMJD2A Tudor | HP1b binding inh
CCOC(=O)c1cccc(NC(=O)CSc2nnc(CNc3ccc(C)cc3)n2CC)c1 | 50µM* | ? | 4% | -4% | -24% | 13%
CC(c1ccc(F)cc1)n1c(-c2ccc3ccccc3n2)n[nH]c1=S (stereo not given) | -33% | -3%[0.501 µM] | ? | -26% | -32% | 9%
Cc1ccc2cccc(OC(=O)/C=C\c3ccccc3)c2n1 | -11% | 10% | -16% | -4% | 20µM* | 21%
O=C(CN1C(=O)CSc2ccc(S(=O)(=O)N3CCCC3)cc21)NCc1ccc(Cl)cc1 | -15% | 4%[59 µM] | 0% | . | -17% | 13%
COc1ccc(OC)c(NC(=O)C2CCN(S(C)(=O)=O)CC2)c1 | -5% | ? | 1% | 3% | 3% | 6%
CCOC(=O)N1CCN(c2nc3c(c(=O)[nH]c(=O)n3C)n2Cc2ccccc2Cl)CC1 | 2% | -33% | . | . | . | .
COc1ccc(-c2csc(Cc3nnc(N4CCOCC4)n3-c3ccccc3)n2)cc1OC | ? | ? | -5% | -4% | 63µM* | 11%
COC(C[C@H](O)C[C@H](O)[C@@H](C)OCc1ccccc1)OC | . | . | -25% | 5% | 0% | 25%
CCc1c(C)sc(NC(=O)c2cccs2)c1C#N | 3% | 13µM* | ? | ? | -9% | -7%
N#Cc1ccc(C(=O)Nc2nnc(-c3ccco3)o2)cc1 | 18µM* | -30% | 40% | -6% | 79µM* | 35%
COc1ccccc1NC(=O)CN1CCSc2ccccc21 | -1% | ? | 160% | -7% | -27% | 5%
Cc1c(NC2=C(Cl)C(=O)N(c3ccccc3Cl)C2=O)c(=O)n(-c2ccccc2)n1C | -38% | 40µM* | ? | ? | ? | 2%
CC(Sc1nnc(-c2cc3ccccc3o2)n1-c1ccccc1)C(=O)O (stereo not given) | 6% | 8.9µM* | -8% | -1% | -18% | 30%
Cc1ccc(S(=O)(=O)N2CCN(C(C)C)CC2)cc1 | -5% | -6% | 5% | -15% | -10% | 38%
S=C(N/N=C/c1cccc2ccccc12)Nc1cccc(Cl)c1 | 79µM* | -1% | ? | -12% | -20% | 9%
COc1cccc(/C(O)=C2\C(=O)C(=O)N(c3ccccn3)C2c2cccc(Br)c2)c1 (stereo not given) | . | . | 35µM* | . | . | .
CCn1c(-c2ccccc2)csc1=Nc1ccc(S(=O)(=O)O)cc1 | -35% | 18µM* | 2% | -16% | -32% | -22%
CCc1ncc(/C=C2\C(=O)Nc3ccccc32)[nH]1 | -7% | ? | 7% | -14% | -17% | 15%
